Common to all, as to assay: PBM binding z-score (relative to random genomic background probes); higher = stronger binding; sequences stand for … in GC…GCGATTGACAGCGTAGAATGAAGG
For experiment [1], the system named is RARb homodimer (NR concentration 270 nM). The procedure, abridged:
(§1)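 For binding z-scores, the reference was random background probes on custom Agilent 4×180K protein-binding microarrays. These arrays were incubated 1 h with ligand-free nuclear receptor dimers in PBS pH 7.4, 2% milk, 0.02% Triton X-100, 1 mM DTT, 0.2 mg/mL BSA and 0.4 mg/ml salmon testes DNA. Fluorescence was scanned after antibody detection of each partner (one per run) and regression-normalized.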

Experiment [2] concerns RARg:RXRa (NR concentration 270 nM, RXRa partner concentration 90 nM). The procedure, abridged:
as §1

For experiment [3], the system named is RARg homodimer (NR concentration 270 nM). The method in brief:
as §1

Experiment [4] has as its system RXRa DBDmut IVT, anti-RXR (DBD mutation: RXRa K156A/R161A, NR concentration 90 nM). The procedure, abridged:
as §1

In experiment [5] the test system is RXRa homodimer (NR concentration 180 nM). The method in brief: as §1
Experiment [6] relates to THRa:RXRa (NR concentration 90 nM, RXRa partner concentration 90 nM). The method in brief: as §1
The test system of experiment [7] is THRa homodimer (NR concentration 90 nM). The method in brief:
as §1

The subject of experiment [8] is VDR homodimer (NR concentration 270 nM). The method in brief:
as §1

Consider seven sequences from the supplement of paper PMC6555819.

Consider TCTCGGAGGACACGAAGGTCAGAGCGTTCCAGAG, for which the PBM binding z-score in experiment [1] turned out to be 3.79; in experiment [2] it was 3.32; in experiment [3], 3.84; in experiment [4], 0.548; in experiment [5] it was 1.94; in experiment [6], 2.99. The PBM binding z-score in experiment [7] was found to be 0.835; in experiment [8], 1.2.

Turning to TCTAGTTGGTCAAAGGTAACACACTCGAAATGCG, the PBM binding z-score in experiment [1] was found to be 1.51; in experiment [2] it was 1.97; in experiment [3] it was 1.45; in experiment [4], 1.33; in experiment [5] it was 2.42; in experiment [6], 1.46. In addition, the PBM binding z-score was 0.935 in experiment [7] and 0.995 in experiment [8].

On to ATACCAAGGTGATCGTGAGGGCGTTGATACTAAC, for which the PBM binding z-score in experiment [1] came out at 1.07; in experiment [2] it was 0.664; in experiment [3] it was 0.461; in experiment [4], 0.501; in experiment [5] it was 0.36; in experiment [6] it was 2.16. In addition, the PBM binding z-score came out at 1.23 in experiment [7] and 1.36 in experiment [8].

For CCTATTAGTCGACCATAAGGGCAACCGAAGCTCG, the PBM binding z-score was found to be 1.55 in experiment [1]; 0.761 in experiment [2]; 0.875 in experiment [3]; 0.45 in experiment [4]; 0.505 in experiment [5]; 1.33 in experiment [6]. In addition, the PBM binding z-score in experiment [7] is 0.896; in experiment [8], 0.533.

For the sequence TCAGACAGGTAAAGGTAACTCAGGTACGCAGTCG, the PBM binding z-score in experiment [1] came to 0.829; in experiment [2] it was 0.751; in experiment [3], 0.576; in experiment [4], 1.53; in experiment [5], 1.08; in experiment [6], 1.67. The results for the PBM binding z-score in experiment [7] and in experiment [8] were 0.705 and 0.388, respectively.

Turning to AATACAGGGTCACTAGGCCAGAGTTGGTACGAAT, the PBM binding z-score in experiment [1] came out at 3.56; in experiment [2], 5.2; in experiment [3], 5.06; in experiment [4], 2.8; in experiment [5], 5.94; in experiment [6], 3.51. Besides, the PBM binding z-score in experiment [7] was 1.21; in experiment [8] it was 2.58.

As for TCATATAGGTAATACAGGTGAAAGTGGGCATCTA, the PBM binding z-score in experiment [1] was determined as 0.844; in experiment [2], 0.777; in experiment [3], 0.705; in experiment [4], 2.06; in experiment [5] it was 1.3; in experiment [6], 0.901. In addition, the PBM binding z-score amounted to 0.52 in experiment [7] and 0.577 in experiment [8].
